Test results as given in PubChem BioAssay AID1159580 (chemical genetic matrix, 2015).
Where “and” joins values, the source holds several entries; their conditions need not be identical. Equal values may be shown once. The campaign covered roughly 5,500 compounds. About 2,000 (36%) were called active. Not shown: some 18% with an inconclusive outcome. Rule as the data show it: active = normalized growth mostly below about 0.91 (no sharp cut-off); inconclusive = no clear call, values can overlap the other calls; inactive = mostly above about 0.92. Some of the results follow.

Assay: chemical genetic growth profiling, strain panel (AID 1159580);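 also: tested at 20 µM; growth read once vehicle control cultures reached saturation at 30 °C; 1 = growth at the plate median or of vehicle wells; lower values mean less growth of the strain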
Details: S. cerevisiae deletion strains, growth OD

Measured: normalized growth

Cc1ncc([N+](=O)[O-])n1CCO
inactive: locus YAL013W, strain DEP1, stronger effect = lower value 0.989 | locus YAL021C, strain ccr4, stronger effect = lower value 0.983 | locus YAL026C, strain drs2, stronger effect = lower value 1 | locus YAL030W, strain snc1, stronger effect = lower value 0.971 | locus YBL061C, strain skt5, stronger effect = lower value 0.98 | locus YBR009C, strain hhf1, stronger effect = lower value 1.01 | locus YBR021W, strain FUR4, stronger effect = lower value 0.998 | locus YBR023C, strain chs3, stronger effect = lower value 0.976 | locus YBR171W, strain sec66, stronger effect = lower value 0.982 | locus YBR229C, strain ROT2, stronger effect = lower value 0.944 | locus YBR231C, strain swc5, stronger effect = lower value 0.999 | locus YBR279W, strain paf1, stronger effect = lower value 0.975 | locus YCL011C, strain gbp2, stronger effect = lower value 0.945 | locus YCL016C, strain dcc1, stronger effect = lower value 0.968 | locus YCL029C, strain bik1, stronger effect = lower value 0.986 | locus YCL061C, strain MRC1, stronger effect = lower value 0.992 | locus YCL069W, strain vba3, stronger effect = lower value 0.985 | locus YCR088W, strain abp1, stronger effect = lower value 0.974 | locus YDL005C, strain med2, stronger effect = lower value 0.968 | locus YDL035C, strain GPR1, stronger effect = lower value 0.967 | locus YDL040C, strain nat1, stronger effect = lower value 0.98 | locus YDL074C, strain BRE1, stronger effect = lower value 1.02 | locus YDL101C, strain DUN1, stronger effect = lower value 0.977 | locus YDL134C, strain PPH21, stronger effect = lower value 0.978 | locus YDL185W, strain tfp1, stronger effect = lower value 0.983 | locus YDL192W, strain arf1, stronger effect = lower value 0.978 | locus YDR001C, strain nth1, stronger effect = lower value 0.965 | locus YDR069C, strain doa4, stronger effect = lower value 0.981 | locus YDR101C, strain arx1, stronger effect = lower value 1.01 | locus YDR137W, strain rgp1, stronger effect = lower value 0.967 | locus YDR150W, strain NUM1, stronger effect = lower value 0.956 | locus YDR159W, strain sac3, stronger effect = lower value 1.02 | locus YDR162C, strain NBP2, stronger effect = lower value 0.968 | locus YDR195W, strain ref2 0.982 | locus YDR297W, strain sur2, stronger effect = lower value 0.974 | locus YDR318W, strain mcm21, stronger effect = lower value 0.999 | locus YDR334W, strain swr1, stronger effect = lower value 0.941 | locus YDR335W, strain msn5, stronger effect = lower value 0.971 | locus YDR388W, stronger effect = lower value 0.997 | locus YDR392W, strain spt3, stronger effect = lower value 0.956 | locus YDR502C, strain sam2, stronger effect = lower value 0.98 | locus YEL003W, strain gim4, stronger effect = lower value 0.989 | locus YEL037C, strain rad23, stronger effect = lower value 0.976 | locus YEL061C, strain CIN8 (second series), stronger effect = lower value 0.975 | locus YEL061C, strain CIN8, stronger effect = lower value 0.979 | locus YER015W, strain faa2, stronger effect = lower value 0.982 | locus YER016W, strain bim1, stronger effect = lower value 0.984 | locus YER110C, stronger effect = lower value 0.965 | locus YER111C, strain swi4, stronger effect = lower value 0.981 | locus YER155C, strain BEM2 (second series), stronger effect = lower value 1.03 | locus YER155C, strain BEM2, stronger effect = lower value 1.01 | locus YER167W, strain BCK2, stronger effect = lower value 0.988 | locus YFR010W, strain ubp6, stronger effect = lower value 0.981 | locus YGL078C, strain dbp3, stronger effect = lower value 0.973 | locus YGL086W, strain mad1, stronger effect = lower value 0.982 | locus YGL167C, strain pmr1, stronger effect = lower value 0.984 | locus YGL173C, strain kem1, stronger effect = lower value 0.981 | locus YGL227W, strain vid30, stronger effect = lower value 0.981 | locus YGL240W, strain doc1, stronger effect = lower value 0.993 | locus YGL248W, strain PDE1, stronger effect = lower value 0.976 | locus YGL253W, strain hxk2, stronger effect = lower value 0.977 | locus YGR078C, strain PAC10, stronger effect = lower value 0.98 | locus YGR135W, strain pre9, stronger effect = lower value 0.991 | locus YGR229C, strain SMI1, stronger effect = lower value 0.998 | locus YGR252W, strain gcn5, stronger effect = lower value 0.904 | locus YHR013C, strain ard1, stronger effect = lower value 0.948 | locus YHR027C, strain rpn1, stronger effect = lower value 0.962 | locus YHR030C, strain SLT2, stronger effect = lower value 0.985 and 1.07 | locus YHR079C, strain IRE1 (second series), stronger effect = lower value 1.01 | locus YHR079C, strain IRE1, stronger effect = lower value 1.05 | locus YHR094C, strain hxt1, stronger effect = lower value 0.99 | locus YHR129C, strain ARP1, stronger effect = lower value 0.994 | locus YHR142W, strain chs7, stronger effect = lower value 0.933 | locus YHR200W, strain rpn10, stronger effect = lower value 0.997 | locus YIL066C, strain RNR3, stronger effect = lower value 0.97 | locus YIL073C, strain SPO22, stronger effect = lower value 1.01 | locus YIL125W, strain kgd1, stronger effect = lower value 0.989 | locus YIR030C, strain dcg1, stronger effect = lower value 0.983 | locus YJL092W, strain hpr5, stronger effect = lower value 0.985 | locus YJL095W, strain BCK1 (second series), stronger effect = lower value 0.98 | locus YJL095W, strain BCK1, stronger effect = lower value 1.02 and 1.04 | locus YJL115W, strain asf1, stronger effect = lower value 0.958 | locus YJL129C, strain trk1, stronger effect = lower value 0.968 | locus YJL134W, strain LCB3, stronger effect = lower value 0.978 | locus YJL154C, strain vps35, stronger effect = lower value 0.963 | locus YJL164C, strain tpk1, stronger effect = lower value 0.996 | locus YJL166W, strain qcr8, stronger effect = lower value 0.96 | locus YJL168C, strain set2, stronger effect = lower value 0.993 | locus YJL187C, strain SWE1 (second series), stronger effect = lower value 0.985 | locus YJL187C, strain SWE1, stronger effect = lower value 0.981 | locus YJR043C, strain POL32, stronger effect = lower value 1.02 | locus YJR066W, strain TOR1, stronger effect = lower value 1.01
